From PubChem
Only a selection was taken, and hits are over-represented in it overall.
Rango release inh: qHTS Assay for Inhibitors of RanGTP induced Rango (Ran-regulated importin-beta cargo) - Importin beta complex dissociation; Snurportin-1 (Homo sapiens) + GTP-binding nuclear protein Ran (Homo sapiens) + Importin …; Biochemical FRET Rango-importin beta, RanGTP-induced dissociation; Potency, µM (titrated, usually from 46.1 µM), without a hit: at the highest dose activity change, negative = inhibition; hit rate 0.071% among 340,000; AID 540253, 2011; note: potency is the fitted concentration of half-maximal effect; % of control where 0% means no effect; nearly all actives have a fitted effect of over 45% in size
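Rango FRET biosensor (snurportin-1 IBB flanked by N-terminal EYFP and C-terminal CFP10) at 0.1 uM, with 0.25 uM importin beta in PBS, 1mM DTT, 0.02% Tween-20, 0.1% BSA. 0.6 uM Ran, 2mM GTP and 0.2 uM RCC1 were then added for 45 min at room temperature. Inhibition read as loss of FRET rise.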
Rango complex inh: qHTS Assay for Inhibitors of Rango (Ran-regulated importin-beta cargo) - Importin beta complex formation | Importin subunit beta-1 (Homo sapiens), Q14974 | Rango CFP/YFP FRET sensor + importin beta, 45 min | Potency, µM (series often up to 92.2 µM), for the others: at the highest dose inhibition of complex formation | hit rate 0.031% among 340,000;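 note: potency is the fitted concentration of half-maximal effect; 0% = DMSO wells and 100% = buffer wells lacking importin beta; nearly all actives have a fitted effect of over 15% in size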
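FRET biosensor Rango (snurportin 1 IBB between N-terminal EYFP and C-terminal Cerulean), 50 nM in PBS/1 mM DTT/0.02% Tween-20/0.1% BSA, preincubated 5 min RT with compound; 0.125 microM importin beta added, 45 min RT, CFP/YFP FRET ratio read.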
ClpP mod: qHTS Assay for Activators of ClpP; ATP-dependent Clp protease proteolytic subunit (Bacillus subtilis (strain 168)), P80244; purified B. subtilis ClpP, FRET peptide cleavage, 20 min; Potency, µM (doses to about 57.5 µM), without a hit: at the highest dose activity change, negative = active; hit rate 1.9% among 340,000; active = well fitted falling curve with a large enough effect; inconclusive = small, poorly fitted or top-dose-only effect; inactive = no such curve, though single readings can be large or run the other way; note: potency is the fitted concentration of half-maximal effect; the source files actives as falling curves though it sought activators and does not explain the sign; nearly all actives have a fitted effect of over 65% in size
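Buffer: 100 mM Tris/HCl pH8, 100 mM KCl, 0.05% low protease BSA, 2.5% glycerol, 0.01% Tween-20. ClpP 10 microg/mL final; 20 min RT; delta FRET normalized to ADEP and DMSO controls.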
MBNL1 CUG block: qHTS Assay for Inhibitors of MBNL1-poly(CUG) RNA binding. Muscleblind-like protein 1 (Homo sapiens), Q9NR56. TR-FRET MBNL1-His/biotin-(CUG)12 binding, 665/545 ratio. Potency, µM (doses to about 57.5 µM), for the others: top-dose activity change, negative = inhibition, most hits filed as inhibitors. hit rate 0.036% among 280,000. AID 2675, 2010; active = well fitted inhibition curve with a large enough effect in the signal ratio, with a control signal flat, not every such curve was filed as active; inconclusive = small, poorly fitted or top-dose-only effect, or effect the other way, or a change in a side signal; inactive = no such curve, though single readings can be large or run the other way; the % refers to the signal ratio; note: potency is the fitted concentration of half-maximal effect; % is set by controls: 0 for no effect and ±100 for the full control effect
Target sequence (Q9NR56 whole entry, looked up): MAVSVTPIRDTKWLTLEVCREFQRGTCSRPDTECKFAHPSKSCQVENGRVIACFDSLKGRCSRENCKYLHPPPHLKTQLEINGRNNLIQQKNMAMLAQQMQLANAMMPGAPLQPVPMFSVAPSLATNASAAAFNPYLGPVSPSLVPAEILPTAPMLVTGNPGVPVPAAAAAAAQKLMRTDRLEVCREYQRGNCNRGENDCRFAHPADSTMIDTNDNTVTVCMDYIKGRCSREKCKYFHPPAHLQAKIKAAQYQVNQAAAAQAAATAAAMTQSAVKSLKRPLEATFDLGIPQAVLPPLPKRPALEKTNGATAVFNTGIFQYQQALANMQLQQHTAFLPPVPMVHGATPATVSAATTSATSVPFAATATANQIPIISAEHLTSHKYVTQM
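MBNL1-His + Biotin-(CUG)12, cpd titration 92 nM–58 uM; Tb anti-His Ab 0.055 ng/ul, SA-XL665 5 nM (final); 60 min RT; ratiometric 665/545 nm, Ex 340 nm; normalized to buffer and full-complex controls.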
CBFb-RUNX1 inh: qHTS Assay for Compounds Blocking the Interaction Between CBF-beta and RUNX1 for the Treatment of Acute Myeloid Leukemia. Runt-related transcription factor 1 (Homo sapiens) + Core-binding factor subunit beta …. 230,000 tested, under 10 active. Potency, µM (top dose mostly 59.8 µM), for inactives: at the top dose activity, negative = inhibition, hits mostly inhibitors. AlphaScreen CBFb-His/RUNX1-biotin binding, biochemical; active = well fitted curve in the direction sought with a large enough effect; inconclusive = small, poorly fitted or top-dose-only effect, or effect the other way, or another doubt; inactive = no such curve, though single readings can be large or run the other way; note: % of control where 0% means no effect
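Interaction loss through any mechanism counts as activity. Pre-formed complex of His-CBF-beta and biotin-RUNX1 (30 nM apiece) is incubated with compound 15 min, then with 50 ng nickel and 50 ng streptavidin beads for 90 min before AlphaScreen detection.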
Numbers without * were called inactive; ? = inconclusive; . = no result given; [ ] = another dose, or the depositor's remark. Unless noted, calls come from the whole dose curve.

SMILES	Rango release inh	Rango complex inh	ClpP mod	MBNL1 CUG block	CBFb-RUNX1 inh
COc1cc2c(NC3CCN(C(C)C)CC3)nc(N3CCCN(C)CC3)nc2cc1OCCOCCN(C)C	.	.	4%	.	.
Cc1ccc(Cl)cc1N1CCN(C(=O)c2cnc(N3CCOCC3)c3ccccc23)CC1	.	.	32µM*	.	.
Cc1cc(C)c2c(N)c(C(=O)Nc3ccccc3Br)sc2n1	?	?	4%	4%	.
Cc1ccc(-n2c(=O)c3cccnc3n2CC(=O)Nc2ccc(Br)cc2)cc1C	.	.	4%	.	.
CCOc1ccc(CNC(=O)c2cnc3sc(N(CC)CC)nn3c2=O)cc1OC	.	.	32µM*	.	.
Cc1[nH]nc2c1C(c1ccsc1C)C(C#N)=C(N)O2 (stereo unspecified)	19%	-1%	0%	8%	-1%
CC(C)CCNC(=O)c1cnc2sc(N3CCCCCC3)nn2c1=O	.	.	13µM*	.	.
CC(=O)N=c1sc2nc3ccccc3nc2n1N(C(C)=O)C(C)=O	-11%	2%	28µM*	?	0%
O=C(c1ccco1)N1CCN(/C=C2\Nc3ccccc3C(=O)N2c2ccc(F)cc2)CC1	.	.	0%	.	.
CCOc1ccc(CN2CCNC(=O)C2CC(=O)NCc2cc(C)n(C)n2)cc1 (stereo unspecified)	-19%	-1%	0%	-8%	.
COc1cccc(Oc2ccc(N)cn2)c1	12%	-9%	25µM*	15%	20%
Cc1cccc(-c2nnn3c2nc(NCCc2ccc(S(N)(=O)=O)cc2)c2ccccc23)c1	18%	?	11µM*	.	2%
O=C(OCC1CCCO1)c1ccc2c(c1)N(Cc1c(F)cccc1Cl)C(=O)c1ccccc1S2(=O)=O (stereo unspecified)	.	.	-4%	.	.
CC(C)(C)NC(=O)c1ccc2nccnc2c1	-2%	1%	-6%	16%	15%
CC(=O)c1cn(CC(=O)Nc2ccccc2F)c2ccccc12	1%	1%	.	-2%	.
Cc1ccc(NC(=O)CCCSc2nc3ccccc3[nH]2)cc1	14%	3%	.	0%	3%
CCSC1=NC2(CCN(C(=O)NC3CCCCC3)CC2)N=C1c1ccc(C)cc1	.	.	0%	.	.
CC(=O)Nc1ccc2oc(-c3cc(F)c(F)cc3Cl)nc2c1	4%	?	18µM*	?	4%
CN(CCOc1ccc(Cl)cc1)C(=O)c1cc(-c2ccco2)nc2ccccc12	0%	-1%	28µM*	.	.
O=C(Cn1c(=O)n(-c2ccccc2Cl)c(=O)c2sc3ccccc3c21)N1CCCC1	.	.	4%	.	.
Cc1ccc(CNC(=O)CSc2nc3ccccc3nc2Cc2ccc(C)cc2)cc1	.	.	-2%	.	.
COc1ccc(CCNC(=O)CSc2cn(CCNC(=O)c3cccc(C(F)(F)F)c3)c3ccccc23)cc1OC	.	.	0%	.	.
CCOC(=O)c1cc2c(=O)n3ccccc3nc2n(CCOC)c1=NC(=O)c1c(-c2ccccc2Cl)noc1C	.	.	-20%	.	.
CCN(CC)S(=O)(=O)c1ccc(OC)c(NC(=O)C(C)Oc2ccc3c(C)cc(=O)oc3c2)c1 (stereo unspecified)	2%	?	25µM*	.	-3%
CC(=O)Nc1cccc(C(=O)OCC(=O)NC(=O)C2CCCCC2)c1	.	.	-5%	.	.
Cc1ccc(N=Nc2[nH]c3ccccc3c2O)cc1	?	?	25µM*	-7%	-19%
CCCNC1=C(C)C(=O)CC1	-5%	1%	32µM*	-3%	1%
Cc1cnc(-c2nnc(N(C)C(=O)C3CCCO3)s2)cn1 (stereo unspecified)	-19%	0%	28µM*	15%	-2%
